Source: PubChem BioAssay
HIV TAR-Tat = HIV-1 TAR-Tat binding disruption | z-score (test concentration not listed) | AID 1259389 | 100,000 tested, 0.6% active | HIV-1 TAR RNA, Tat peptide displacement FRET; hits give high values; active = z-score of 3 or more in at least 2 runs
CDC25B CDK2 inh = human CDC25B-CDK2/CyclinA binding inhibition. P30305+P24941. z-score (concentration not given with the values). AID 1259370. 94,000 tested, 0.72% active. HTRF CDC25B-CDK2/CyclinA binding, anti-His/anti-Flag; hits give high values; in the data active = z-score above about 3.2
An asterisk follows results filed as active; . = no result shown. Rows were chosen to be rich in hits. Some 0.86% of all compounds tested hit in one or more screens of this group.

SMILES	HIV TAR-Tat	CDC25B CDK2 inh
N#Cc1c(SCC(=O)Nc2cccc(F)c2)nc2c(c1-c1ccco1)CCCC2	.	-1.72
Cn1c(C(=O)N2CCN(C(=O)c3ccco3)CC2)cc2c(=O)n(C)c3ccccc3c21	1.1	-1.73
COC(=O)Cn1c2ccc(Cl)cc2c2nc3ccccc3nc21	0.17	19.3*
COc1ccc(O)c(C2Nc3ccccc3-n3c(-c4ccccc4)c4c(=O)n(C)c(=O)n(C)c4c32)c1 (stereo unspecified)	1.73	-0.2
Cc1cccc(C(=O)NC(=S)Nc2ccc(O)c(-c3nc4ccccc4s3)c2)c1	.	-3.57
Cc1ccccc1CS(=O)(=O)Cc1ccc(C(=O)N2CCn3c(nc4ccccc43)C2)o1	.	-1.46
COc1c(O)cc2c(c1O)[C@@H]1O[C@H](CO)[C@@H](O)[C@H](O)[C@H]1OC2=O	1.87	.
Cc1nnc(SCC(=O)Nc2ncc3c(n2)CC(c2ccco2)CC3=O)s1 (stereo unspecified)	-1.45	4.23
Fc1ccc(N2CCN(c3nc4ccc(Cl)cc4n4cnnc34)CC2)cc1	-0.92	-1.25
O=C1C2=C(c3ccccc31)C(c1ccccn1)Nc1ccc3ccccc3c12 (stereo unspecified)	-0.02	-0.08
COCCCNC(=O)C1CCCN(c2ncnc3onc(C)c23)C1 (stereo unspecified)	1.14	.
CCSc1ncc(Cl)c(C(=O)Nc2sc3c(c2C(N)=O)CCCC3)n1	-6.77	-1.49
O=C(Nc1ccc(Br)cc1)N1CCSc2ncccc21	0.44	.
CCOc1ccccc1C1C2=C(CC(C)(C)CC2=O)Nc2ncnn21 (stereo unspecified)	-0.88	.
O=C(O)c1ccc2c(c1)C1C=CCC1C(c1ccc(Cl)cc1)N2 (stereo unspecified)	18.5*	-0.83
O=C(O)c1ccc2c(c1)C1C=CCC1C(c1cccc(F)c1)N2 (stereo unspecified)	9.31*	0.43
Cc1cc(C)n(-c2nc3c(c(=O)n2CC(N)=O)CCCC3)n1	12.1*	.
Cc1ccc(-n2nc(C(=O)O)c(C)c(C#N)c2=O)cc1	-0.2	-2.62
NC(=O)CSc1nc2ccc(NC(=O)c3ccco3)cc2s1	1.76	12.2*
COc1cc(C2CC(=O)N3CN(c4ccc(C)c(C)c4)CSC3=C2C#N)ccc1O (stereo unspecified)	1.62	0.52
CCc1cc2c(N3CCC(C(=O)NC4CCCCC4)CC3)ncnc2s1	0.65	.
CSc1ccc(C2CC(=O)N3CN(c4ccccc4F)CSC3=C2C#N)cc1 (stereo unspecified)	2.34	0.14
Cc1ccc(S(=O)(=O)Nc2ccc(O)c3ncccc23)cc1	0.89	14.5*
c1ccc(-c2csc(N3CCOCC3)n2)cc1	.	-1.28
CCCN1C(C(=O)c2ccccc2)=C(OC(=O)c2ccccc2Cl)c2ccccc2S1(=O)=O	1.48	-2.41
SMILES	HIV TAR-Tat	CDC25B CDK2 inh
O=c1[nH]c(SCc2ccccc2F)nc2c1cnn2-c1ccc(F)cc1	0.27	0.92
Cc1cc(NC(=O)c2sc3nc4n(c(=O)c3c2C)CCCC4)no1	0.89	.
C[C@H](Cc1ccc(O)c(O)c1)[C@@H](C)Cc1ccc(O)c(O)c1	.	-0.68
N#CC1=C2N=C(N)c3ccccc3N2C2=C(C(=O)CCC2)C1c1cccc(Cl)c1 (stereo unspecified)	-3.56	19.5*
O=c1[nH]c(=S)[nH]c2sc3c(c12)CCCC3	.	-3.27
COc1ccc(-c2nc3ncccn3c2NCc2ccccc2)cc1OC	-0.13	.
CS(=O)(=O)N1CCc2cc(C(=O)NCc3ccco3)ccc21	14.5*	-0.51
COC(=O)C(C)Oc1cc(C)cc2oc(=O)cc(-c3ccccc3)c12 (stereo unspecified)	.	-1.36
CC(C)(C)C1(O)C(=O)Nc2ccccc21 (stereo unspecified)	0.95	0.98
CC(C)=CC[C@@H](O)C1=CC(=O)c2c(O)ccc(O)c2C1=O	34.2*	.
O=C(Cn1cc(Cl)c(=O)c(Cl)c1)N/N=C/c1ccc(Cl)c(Cl)c1	.	-1.47
COc1ccc(Br)cc1C1CC(=O)N2CN(c3ccc(F)cc3)CSC2=C1C#N (stereo unspecified)	-4.03	4.43*
CCN(Cc1cc(=O)n2c(C)csc2n1)c1ccccc1	5.1*	.
O=C1Nc2ccccc2C12NN=C(c1ccccc1O)S2 (stereo unspecified)	.	0.44
Clc1cccc(-c2nnc3sc(-c4ccco4)nn23)c1	1.93	-1.34
COc1ccc(COC(=O)C2=C(C)NC3=C(C(=O)CCC3)C2c2ccc(OC)c(O)c2)cc1 (stereo unspecified)	2.09	-1.38
Clc1ccc(CN2CCN(Cc3ccco3)CC2)cc1	1.62	0.24
O=C(Nc1ccccc1)OC(Cc1ccccc1)C(F)(F)F (stereo unspecified)	.	-0.26
COc1ccc(-c2c3c(=O)n(C)c(=O)n(C)c3c3n2-c2ccccc2NC3c2cc(O)ccc2O)cc1 (stereo unspecified)	21.5*	-1.76
C=Cc1c(C)/c2[n-]/c1=C\c1[n-]c(c(CC)c1C)/C=c1\[n-]c3c(c1C)C(=O)C(C(=O)[O-])C=3c1[n-]c(c(C)c1CCC(=O)[O-])\C=2.[Cu].[Na+].[Na+] (stereo unspecified)	23.1*	.
Nc1ccc(-c2nc3ccccc3s2)c(Cl)c1	-2.13	7.13
CC(C)OC(=O)C(C(=O)C(F)(F)F)c1cc(NS(=O)(=O)c2ccc(Br)cc2)c2ccccc2c1O (stereo unspecified)	.	18.7*
Cc1nc(CC(=O)Nc2nncs2)cs1	0.7	0.67
COc1ccc2cc(NC(=O)Nc3ccc(OC)c4cccnc34)n(C)c2c1	0.07	14.4*
CCN(CC)C(=O)c1oc2ccccc2c1NC(=O)C(C)(C)C	0.42	.
SMILES	HIV TAR-Tat	CDC25B CDK2 inh
CCC(=O)C1C(=O)c2ccccc2C1=O	.	0.67
NC(=S)N/N=C/c1ccc(-c2ccc(Cl)c(Cl)c2)o1	.	-3.13
CCC(C)NS(=O)(=O)c1ccc(-c2ccc(=O)[nH]n2)o1 (stereo unspecified)	2.89	.
CCOC(=O)C1CCN(c2ccc([N+](=O)[O-])s2)CC1	3.46*	.
Cc1ccc(-c2noc(-c3nnn(-c4cccc(Cl)c4C)c3N)n2)cc1	-0.56	.
COc1ccc(C2=Nc3cccnc3NC(=O)C2)cc1	-5.05	15.7*
CCOC(=O)c1cc(-c2ccccc2)sc1NC(=O)CSc1nc2ccccc2s1	.	-0.35
CC(NC(=O)c1c2c(nc3ccccc13)C(=O)N(C1CCCCC1)C2)c1ccccc1 (stereo unspecified)	0.61	.
Cc1ccc(S(=O)(=O)Nc2cc(Sc3nc(C)cc(C)n3)c(O)c3ccccc23)cc1	.	-2.33
Cc1ccc(NC(=O)CSc2nc(-c3ccc(Cl)cc3)nc3cc(=O)[nH]n23)cc1C	24.6	.
CCOC(=O)N1CCC(Nc2c(N3CCN(c4ccc(F)cc4)CC3)c(=O)c2=O)CC1	-0.9	-0.95
CN(C)c1ccc(C(O)C(=O)c2cccs2)cc1 (stereo unspecified)	0.09	0.08
CC1=C(C(=O)NC(C)c2ccc3c(c2)OCCO3)C2(CCCCC2)OC1=O (stereo unspecified)	0.88	0.17
CCCOc1ccc(C2C3=C(CC(C)(C)CC3=O)NC3=C2C(=O)CC(C)(C)C3)cc1	0.94	16.1*
O=C(CSc1n[nH]c(-c2ccncc2)n1)c1c[nH]c2ccccc12	-0.52	6.81*
O=C1C2CC=CCC2C(=O)N1c1cccc(O)c1 (stereo unspecified)	.	-1.08
N#CCc1ccc(NC(=O)C2=CCCCC2C(=O)O)cc1 (stereo unspecified)	.	-1.94
c1ccc(-n2nnnc2Oc2cccc(CNCc3cccnc3)c2)cc1	21*	.
